The campaign covered roughly 16,000 compounds. About 4,000 (25%) were called active. About 26% were inconclusive and are not listed. The call rests on the fitted dose curve; in most records, active means well fitted curve in the direction sought with a large enough effect; inconclusive means small, poorly fitted or top-dose-only effect, or effect the other way; inactive means no such curve, though single readings can be large or run the other way. Not all results are given here.

The values that follow come from PubChem BioAssay AID1851 (National Center for Advancing Translational Sciences (NCATS), 2009).
On the % scale 0 is the no-effect control and ±100 the full control effect.

Cytochrome P450 2C9 (Homo sapiens), sequence (P11712 whole entry, looked up): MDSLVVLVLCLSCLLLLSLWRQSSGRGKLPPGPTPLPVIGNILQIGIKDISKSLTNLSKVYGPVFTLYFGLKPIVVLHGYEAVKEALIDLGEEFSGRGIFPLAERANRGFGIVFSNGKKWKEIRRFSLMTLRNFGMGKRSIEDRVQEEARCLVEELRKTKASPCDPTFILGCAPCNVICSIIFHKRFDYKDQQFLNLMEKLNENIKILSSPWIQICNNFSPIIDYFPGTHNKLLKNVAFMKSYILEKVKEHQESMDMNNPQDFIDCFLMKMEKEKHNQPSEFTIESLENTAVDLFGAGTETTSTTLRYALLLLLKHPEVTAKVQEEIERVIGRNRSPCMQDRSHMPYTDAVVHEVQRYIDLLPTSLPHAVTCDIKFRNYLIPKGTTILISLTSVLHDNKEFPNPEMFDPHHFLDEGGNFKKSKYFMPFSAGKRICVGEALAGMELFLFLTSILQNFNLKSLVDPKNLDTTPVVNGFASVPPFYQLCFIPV

The assay concerns the target Cytochrome P450 2C9 (Homo sapiens) (UniProt P11712). The experiment in a line: Cytochrome panel assay with activity outcomes. The conditions noted are these: recombinant CYP, pro-luciferin dealkylation, luminescence, p450-cyp2c9; series mostly up to 57.1 µM; activity, negative = inhibition: at the top concentration.
Turning to `Cc1ccnc(N)c1`, the AC50 (in general, the midpoint of the concentration-response curve, whichever way the signal moves) is “inactive”.
Regarding `Cc1ccc(S(=O)(=O)Nc2nc(C)c(NC(=O)Nc3ccc(Cl)cc3Cl)s2)cc1`, the AC50 was 7.94 µM (active).
On the same count and under the same terms, as for `Cc1ccccc1C(=O)N/N=C/c1ccncc1`, the figure is 12.6 µM (active).
Turning to `CS(=O)(=O)N1CCC2(CC1)CN(C(=O)Nc1ccccc1)C2`, the “activity, negative = inhibition” value was 8.74% (inactive).
Same read-out and setting: for `COc1ccc(-c2cc(C(=O)NCc3cccnc3)no2)cc1OC` the value was 23.4% (inactive).
`CCc1ccc(NC(=O)CS(=O)CC(=O)NCCCc2ccccc2)cc1` (stereo not drawn): the AC50 was 0.794 µM (active).
Consider `O=C(NC(NC(=S)Nc1cc(Cl)ccc1Cl)C(Cl)(Cl)Cl)c1ccco1` (stereo not drawn), for which the concentration at half-maximal activity (AC50) was 0.0447 µM (active).
On the same count and under the same terms, as for `Cc1ccccc1OCC(=O)Nc1ccc(N2CCN(C(=O)C(C)C)CC2)c(Cl)c1`, the figure is 3.98 µM (active).
With `CCCc1nc(SCC(=O)NNC(=O)C2CCCCC2)c2ccccc2n1`, the “activity, negative = inhibition” value is 5.32% (inactive).
Turning to `c1ccc(CCN2CCN=C2Cc2ccccc2)cc1`, the activity, negative = inhibition was -8.28% [at 11.4 µM] (inactive).
The same measure, in the same setting: as for `Cc1cnc(CNc2ccnc(-c3c(C)noc3C)n2)cn1`, the figure is 19.4% [at 2.29 µM] (inactive); as for `COc1ccc2c(OC)c3ccoc3nc2c1OC`, 19.1% [at 25.6 µM] (inactive).
On to `CCCCOC(=O)c1cc2c(cn1)[nH]c1ccccc12`, for which the AC50 was 7.94 µM (active).
Regarding `Cc1cc(C)nc(NC(=O)CCCC(=O)O)c1`, the “activity, negative = inhibition” value was -9.57% (inactive).
On the same count and under the same terms, for `CCOC(=O)c1c(NC(=O)/C=C/c2ccc3c(c2)OCO3)sc(C)c1C` the value was -7.1% (inactive); for `O=C(Nc1ccccc1)c1ccccc1CC[N+](=O)[O-]`, -19.1% (inactive).
In the case of `NC(=O)c1cc[n+](CC2=C(C(=O)[O-])N3C(=O)[C@@H](NC(=O)Cc4cccs4)[C@@H]3SC2)cc1`, the “activity, negative = inhibition” value is 2.83% [at 25.6 µM] (inactive).
Take `Cn1cccc1CC(=O)N/N=C\c1cccs1`: the “activity, negative = inhibition” value was -23.2% (inactive).
As to `CC(=O)OCCCN1c2ccccc2Nc2nnc(-c3ccccc3)cc21`, the concentration at half-maximal activity (AC50) was 1.78 µM (active).
For `Cc1noc(C)c1-c1ccc2ncnc(N3CCOCC3)c2c1`, the activity, negative = inhibition is 7.24% [at 2.29 µM] (inactive).
Still for that read-out and setting: as for `FC(F)(F)c1ccccc1-c1nccc(NCc2cccs2)n1`, the figure is -24.4% [at 2.29 µM] (inactive); as for `Cn1ncc2c(NCCc3ccccc3)nc(Cl)nc21`, -22.7% [at 11.4 µM] (inactive).
In the case of `CC(C)CN1CC[C@@]2(CCCN(C(=O)c3csnn3)C2)C1`, the “activity, negative = inhibition” value is 6.25% (inactive).
Turning to `CCOC(=O)c1sc(NC(=O)CSc2n[nH]c(-c3ccc(Cl)cc3Cl)n2)c(C#N)c1C`, the half-maximal activity concentration (AC50) is 1.26 µM (active).
`CCc1ccc(NC(=O)Cn2nc(C(F)(F)F)c3c2CCC3)cc1`: the “activity, negative = inhibition” value was -29% (inactive).
On the same count and under the same terms, for `CCn1c(=O)c2[nH]c(-c3ccccc3)nc2n(CC)c1=O` the value was 3.25% (inactive).
With `NC(=O)C1(N2CCCCC2)CCN(C(=O)c2cccn3c(=O)c4cc(Cl)ccc4nc23)CC1`, the AC50 is 3.98 µM (active).
Consider `Cc1c(/C=N/NC(=O)c2ccc3c(c2)OCO3)cnn1C`, for which the “activity, negative = inhibition” value was -16.9% (inactive).
On to `O=C(Nc1ccccc1)N[C@H]1C[C@H](C(=O)O)Nc2cc(Cl)cc(Cl)c21`, for which the “activity, negative = inhibition” value is -19.5% (inactive).
In the case of `CCn1c(CC(C)C)n[nH]c1=S`, the “activity, negative = inhibition” value is -29.6% (inactive).
Still for that read-out and setting: for `COc1ccc(C2C(C(=O)N3CCN(C)CC3)c3ccccc3C(=O)N2C2CCCCC2)cc1` (stereo not drawn) the value was -14% (inactive).
Regarding `O=S(=O)(c1ccc(F)cc1)N1CC2CCCN2c2ccc(C(F)(F)F)cc21` (stereo not drawn), the AC50 is 10 µM (active).
With `Clc1ccc(CC[C@H](Cn2ccnc2)Sc2c(Cl)cccc2Cl)cc1`, the half-maximal activity concentration (AC50) was 0.0126 µM (active).
For the compound `CCCC(C(=O)Nc1nccs1)c1ccccc1` (stereo not drawn), the AC50 is 12.6 µM (active).
As to `COc1ccccc1C(=O)O/N=C1/CCCc2c1ccc(OC)c2[N+](=O)[O-]`, the concentration at half-maximal activity (AC50) is 12.6 µM (active).
Regarding `Cc1nc2cnc(N3CCN(C)CC3)nc2n(CCc2ccccc2)c1=O`, the “activity, negative = inhibition” value was 0.67% (inactive).
As for `O=C(c1cccc(F)c1)N1CCC2(CCN(Cc3cc(C(F)(F)F)cc(C(F)(F)F)c3)CC2)CC1`, the “activity, negative = inhibition” value is -1.07% (inactive).
Take `CS(=O)(=O)N1CCC2(CC1)CN(c1ncccn1)C2`: the “activity, negative = inhibition” value was 21.2% (inactive).
Still for that read-out and setting: for `Cc1ncc(CSC(=N)N)n1Cc1ccccc1` the value was -16.1% [at 11.4 µM] (inactive).
The same measure, in the same setting: as for `Cc1noc(C)c1-c1cc(Nc2ccc(F)cc2)ncn1`, the figure is -1.17% [at 2.29 µM] (inactive); as for `CCn1c(CNC(=O)COc2ccc(C(C)C)cc2)nnc1SCC(=O)Nc1cc(F)ccc1C`, -17% (inactive).
For `CN(C)C(=O)c1ccc(-c2nccc(NCc3cccnc3)n2)cc1`, the activity, negative = inhibition was 5.1% [at 2.29 µM] (inactive).
For `O=C(c1cccc(F)c1)N1CCC2(CCN(Cc3ccncc3)CC2)CC1`, the AC50 is 2.51 µM (active).
For `CCCCCCCC/C=C\CCCCCCCC(=O)NCCc1ccc(O)c(O)c1`, the half-maximal activity concentration (AC50) was 1.58 µM (active).
In the case of `Cc1sc2ccccc2[n+]1CCC(C)S(=O)(=O)[O-]` (stereo not drawn), the “activity, negative = inhibition” value is -33% (inactive).
Same read-out and setting: as for `Cc1noc(C)c1-c1cncnc1Nc1ccccc1`, the figure is -0.353% [at 2.29 µM] (inactive); as for `Nc1nc(N)c2nn(-c3ccc(C(=O)O)cc3)nc2n1`, 7.68% [at 11.4 µM] (inactive); as for `O=C(N/N=C\c1cccc(O)c1)c1ccncc1`, 1.23% [at 11.4 µM] (inactive).
For `CN(Cc1ccco1)c1nc(-c2ccccc2C(F)(F)F)nc2ccccc12`, the activity, negative = inhibition is -1.38% [at 2.29 µM] (inactive).
Same read-out and setting: for `CN(C)c1ccc(-c2cncnc2Nc2ccc(F)cc2)cc1` the value was -2.26% [at 2.29 µM] (inactive).
The same measure, in the same setting: for `Nc1ncnc2c([C@@H]3O[C@@H](CO)[C@H](O)[C@@H]3O)nsc12` the value was -6.07% [at 11.4 µM] (inactive); for `COc1ccccc1NC(=S)NCCc1ccccc1`, -25% (inactive).
Consider `CO[C@H]1C[C@@H]2C[C@H](O)C[C@@H](CC(=O)O[C@@H](/C=C\CC(C)C)C[C@@H]3CC[C@H](C)[C@@H](C1)O3)O2`, for which the activity, negative = inhibition is 1.57% [at 11.4 µM] (inactive).
As for `COc1cccc(-c2nccc(N(C)Cc3ccco3)n2)c1`, the activity, negative = inhibition was 2.63% [at 2.29 µM] (inactive).
`COC(=O)Cn1c(CN(Cc2ccccc2)Cc2ccccc2)nc2c1c(=O)[nH]c(=O)n2C`: the AC50 was 14.1 µM (active).
Same read-out and setting: for `c1ccc(Oc2cc(-c3ccccc3)ncn2)cc1` the value was 20 µM (active); for `COc1cc2nc3c(c([Si](C)(C)C(C)(C)C)c2cc1OC)Cn1c-3cccc1=O`, 15.8 µM (active).
`O=C(NC(=S)N(CCCCO)C1CCCCC1)c1sc2ccccc2c1Cl`: the AC50 is 7.94 µM (active).
